Active and inactive are the calls of the source. Rule for the calls: active = hit-call score of the fitted dose curve at least 0.9, where 1 is the maximum; inactive = score below 0.9.
Read-out: Signal transducer and activator of transcription 3 (Homo sapiens) (UniProt P40763)
Experiment: LTEA_HepaRG_STAT3: Life Technologies and Expression Analysis (LTEA) Assay for Signal transducer and activator of transcription (STAT3) using HepaRG (AID 2283529)
Conditions: mRNA level, 48 h; actives raise or lower the signal
Protocol: LTEA_HepaRG is a cell based, multiplexed-readout assay that uses HepaRG, a human liver cell line, with measurements taken at 48 hours after chemical dosing on a 96-well plate.LTEA_HepaRG_STAT3 is one of 102 assay component(s) measured in the LTEA HepaRG cell culture assay. It is a marker of Cell proliferation, survival, death.Data from the assay component LTEA_HepaRG_STAT3 was analyzed into 1 endpoint. This assay endpoint, LTEA_HepaRG_STAT3, was analyzed with bidirectional fitting relative to DMSO as the negative control and baseline of activity. Using a type of inducible reporter, measures of mRNA induction for gain or loss-of-signal activity can be used to understand regulation of transcription factor activity. To generalize the intended target to other relatable targets, this assay endpoint is annotated to the dna binding intended target family, where the subfamily is stat protein.
A total of 1060 chemcials from the ToxCast library were tested in eight-point concentration-response experiments. Cell culture and cytotoxicity assays were conducted at Thermo Fisher Scientific's Custom Services facility (Madison, WI). A single lot of human HepaRG cells (Thermo Fisher Scientific, Frederick, MD) was used for the cell culture experiments. 96-well format collagen type I coated plates of human HepaRG cells were prepared using established methods. Briefly, cryopreserved HepaRG cells were thawed, plated at a density of approximately 100,000 cells/well in HepaRG Thaw, Plate, and General Purpose media (HPRG770, Thermo Fisher Scientific), and incubated for 48 hours. 0.5% DMSO was selected as vehicle control to balance the requisite need of DMSO in HepaRG cultures to maintain differentiation (for example, baseline metabolism, proportions of hepatocytes vs. cholangiocytes), while enabling further hepatic receptor pathway activation (for example, PXR and CAR) in response to chemical exposure. 48 hours after plating, the culture medium was replaced with HepaRG Serum-Free Incudtion Media. Cells were exposed to each test chemical in duplicate and maintained in CO2 incubators for another 48 hours. Chemical plates were thawed to room temperature and 200x concentrations of treatment groups were prepared. 8-point conentration-reponse curves were made with the highest exposure at 100 uM, followed by half-log dilutions, all in 0.5% DMSO. Each test plate contained variouse controls, induction positive controls (1mM phenobarbital), cytotoxicity positive controls ([…] aflatoxin B1), vehicle controls (0.5% DMSO), and total lysis controls (0.5% DMSO). Cell morphology images were taken using an Essen IncuCyte FLR automated microscope, with six 96-well plates imaged in about 24 minutes. Images were captured and exported and JPEG files. Spent culture media was transfered to black-well plates for the LDH assay, and remaining media was sorted at -80 C for later use. Cells were treated with RLT buffer and frozen until shipped for gene expression analysis. Total RNA was isolated from the cell suspension in 75 uL of Buffer RLT (Qiagen, Germantown, MD 20874) by Quintiles/Expression Analysis (Durham, NC) using a custom isolation procedure. Total RNA from each plate well was transferred to a preamplification plate. Fluidigm's 96.96 Dynamic ArrayTM (Fluidigm, Amsterdam, the Netherlands) technology was used for gene expression analyses by quantitative reverse transcription polymerase chain reaction (qRT-PCR, performed by Quintiles/Expression Analysis, Durham, NC)89. Standard TaqManTM Assays (Applied Biosystems/ThermoFisher Scientific, Foster City, CA) were used to assess the expression of 93 genes selected based on their selectivity and sensitivity to important hepatic receptors known to be modulated by environmental chemicals; importance in human hepatocyte functionality; and hepatotoxicity. […]

Signal transducer and activator of transcription 3 (Homo sapiens), sequence (P40763 whole entry, looked up): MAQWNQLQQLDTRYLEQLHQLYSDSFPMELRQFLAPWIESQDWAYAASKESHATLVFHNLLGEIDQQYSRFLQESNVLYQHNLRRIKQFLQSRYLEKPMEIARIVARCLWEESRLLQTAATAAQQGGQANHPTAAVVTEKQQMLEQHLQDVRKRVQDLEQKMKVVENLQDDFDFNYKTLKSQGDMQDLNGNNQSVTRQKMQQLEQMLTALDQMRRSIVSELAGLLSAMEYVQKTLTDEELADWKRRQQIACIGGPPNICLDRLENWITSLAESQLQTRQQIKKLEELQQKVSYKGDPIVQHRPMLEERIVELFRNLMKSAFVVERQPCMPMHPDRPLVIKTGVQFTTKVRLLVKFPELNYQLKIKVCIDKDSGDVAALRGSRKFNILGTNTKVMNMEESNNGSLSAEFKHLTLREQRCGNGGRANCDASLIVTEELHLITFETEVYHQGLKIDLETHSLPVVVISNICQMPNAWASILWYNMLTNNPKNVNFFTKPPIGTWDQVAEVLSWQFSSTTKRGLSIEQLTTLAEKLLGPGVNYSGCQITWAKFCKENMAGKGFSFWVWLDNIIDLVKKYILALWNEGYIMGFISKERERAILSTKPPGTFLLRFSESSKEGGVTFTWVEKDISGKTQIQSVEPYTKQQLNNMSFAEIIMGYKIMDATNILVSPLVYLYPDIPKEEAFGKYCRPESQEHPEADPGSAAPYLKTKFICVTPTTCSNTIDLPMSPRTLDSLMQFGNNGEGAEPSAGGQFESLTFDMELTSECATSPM

SMILES | outcome
Clc1cccc(Cl)c1Cl | inactive
Cc1cc(C)cc(C)c1 | inactive
CN(C)C(=S)S | inactive
N#Cc1cccnc1 | inactive
CCCCCCCCCCCCc1cccc(S(=O)(=O)O)c1 | inactive
O=C(O)C1(c2ccc3c(c2)OC[C@H](Cc2ccc(-c4ccccc4)cc2)[C@H]3O)CCCC1 | inactive
Oc1cc(Cl)c(Cl)cc1Cl | inactive
OCCN(CCO)CCO | inactive
Oc1c(Cl)cc(Cl)cc1Cl | inactive
CC(C)(C)c1ccccc1O | inactive
Clc1cccc(Cl)c1 | inactive
CC(C)O.CC(C)O.OCCN(CCO)CCO.OCCN(CCO)CCO.[Ti] | inactive
O=C(N[C@H]1CN2CCC1CC2)c1ccc2c(c1)OCCO2 | inactive
COc1ccccc1N | inactive

From PubChem BioAssay (EPA / NIEHS)
